Screening data: PubChem BioAssay, Broad Institute
aSyn UTR act: Activators via SNCA 5'UTR binding, MLPCN; hit rate 7.1% among 300,000; activity score, % (tested at 7.5 µM), hits read low; alpha-synuclein 5'UTR reporter, activators screen; in the data active = activity score below about -60%
The depositor's hits bear a star. Only a sample is shown.

SMILES | aSyn UTR act
O=C1OC(c2ccccc2)=C/C1=C\N1CCOCC1 | -67*
C=CCOc1ccc(/C=C2\SC(N3CCCCC3)=NC2=O)cc1 | -66*
O=C(Nc1ccc2oc(-c3cccnc3)nc2c1)c1ccco1 | -135*
COc1ccc(OCc2cccc(C(=O)NN)c2)cc1 | 67
CCn1c2ccccc2c2cc(CNCc3ccc(OC)cc3OC)ccc21 | 63
Cc1cc(C(=O)Nc2sc(C)c(-c3ccc(F)cc3)c2C(N)=O)no1 | -200*
CN1CCc2c(sc3c2C(=O)NC(c2cn(Cc4ccccc4)c4ccccc24)N3)C1 (stereo unspecified) | 64
Cc1ccc(NC(=O)CSc2ccc(C(N)=O)cc2[N+](=O)[O-])cc1 | -67*
Cc1ccc(N/C=C(/C#N)c2ccsc2)cc1 | -175*
Cc1ccccc1NC(=S)c1ccc2ccccc2n1 | -110*
CCOC(=O)C1CCCCN1C(=O)CCc1nnc(-c2ccc3c(c2)OCO3)o1 (stereo unspecified) | -65*
Cc1cc(OCc2cc(C(=O)N3CCCCCC3)no2)cc(C)c1Cl | -132*
CCOC(=O)/C(=C\c1ccccc1)NC(=O)c1ccccc1 | -105*
Cc1ccc(-c2nc3ccccc3s2)cc1NC(=S)NC(=O)c1ccccc1 | -116*
O=C(Nc1cccc(Cl)c1Cl)c1ccc(-c2ccccc2)cc1 | -159*
CC(C)(C)C1CCc2sc(-c3nnc(CCl)o3)cc2C1 (stereo unspecified) | -64*
Cc1ccc(NC(=O)NCCCc2ccccc2)cc1 | -90*
O=C(O)Cc1sc(Nc2ccccc2)nc1-c1ccc(Cl)cc1 | -149*
Cc1csc(NC(=O)c2ccc(S(=O)(=O)N3CCCC3)cc2)n1 | -62*
Oc1ccc(N=Nc2ccc3c(c2)OCCO3)c(O)c1 | 62
CCN(Cc1ccc(OC)c(F)c1)C(=O)CCl | -74*
CN(CC(=O)N1CCCCCC1)S(=O)(=O)c1ccccc1 | -68*
O=C(CN1CCCCC1)Nc1nc(-c2ccc(Cl)cc2)cs1 | -74*
CCN(CC)S(=O)(=O)c1cccc(C(=O)Nc2ccc(Cl)cn2)c1 | -76*
O=C(Nc1ccc(NC(=O)c2ccccc2Cl)nc1)c1ccco1 | -102*
SMILES | aSyn UTR act
CCOC(=O)c1ccc(NS(=O)C23CC4CC(CC(C4)C2)C3)cc1 (stereo unspecified) | -110*
O=C(CSc1ncccn1)NCc1cccc(Cl)c1 | -65*
O=C(NCc1ccco1)c1nc2ccccc2s1 | -107*
Oc1c(Br)cc(/C=N/Nc2nncc3ccccc23)cc1Br | -109*
CCc1nc2ccc(C(=O)NC3CCC(C)CC3)cc2nc1CC (stereo unspecified) | -86*
O=C(CCCN1C(=O)/C(=C/c2ccccc2Cl)SC1=S)NNC(=O)c1ccc(Cl)cc1Cl | 71
O=c1c2c3c(sc2nc2n1CCCCC2)CCCCC3 | -153*
CCOC(=O)CCn1nc(-c2ccc(Cl)cc2)cc1N | -129*
COc1ccc(C(=O)N2CCn3c2nc2ccccc23)cc1 | -108*
N#Cc1nc(-c2ccc(Cl)cc2)oc1NCc1ccco1 | -108*
Cc1cccn2c(=O)c(C(=O)NC3CCCCC3)c(O)nc12 | -66*
COc1c(C(=O)Nc2ccc(Br)cn2)ccc2ccccc12 | -167*
Cn1c(CCNC(=O)c2ccccc2)nc2cc(NC(=O)c3ccco3)ccc21 | -81*
Nc1nc(-c2ccc(-c3ccccc3)cc2)cs1 | -186*
Cc1ccc(NC(=O)C(=O)NCc2ccccn2)cc1 | -110*
CCn1c(SCc2nc3ccccc3s2)nnc1-c1cccs1 | -160*
CCO[C@@H]1OC(C(=O)NCc2nc3ccccc3[nH]2)=C[C@H](C2CC2)[C@H]1CCCO | -119*
O=C(Oc1c(-c2ccccc2)c(=O)n2c3c(cccc13)CC2)c1cccc([N+](=O)[O-])c1 | 77
CN1CCN(c2nc(Nc3cccc(C(F)(F)F)c3)nc(N3CCOCC3)n2)CC1 | -69*
O=C(Nc1ccc2c(c1)OCO2)C1CCCCC1 | -92*
O=c1cc(-c2cccc(Cl)c2)oc2cccc(O)c12 | -124*
CCOC(=O)C1CCN(C(=O)CCc2c(C)nc3cc(-c4ccccc4)nn3c2C)CC1 | 66
Cc1c(/C=C/C(=O)c2ccc(Cl)s2)cnn1C | -163*
CCOc1ccccc1NC(=O)c1oc2ccccc2c1NC(=O)C1CCCO1 (stereo unspecified) | -63*
O=C(Nc1ccccc1-c1ccccc1)c1ccc(=O)[nH]n1 | -128*
SMILES | aSyn UTR act
COc1ccc(-c2nc(-c3ccc(NC(=O)c4ccncc4)cc3)no2)cc1OC | -155*
Nc1nc(NC(=O)c2ccccc2)nn1-c1ccccc1 | -71*
CC1CCC/C=C/C(=O)c2c(O)cc(O)cc2CC(=O)O1 (stereo unspecified) | -153*
CC(C)Cc1cc(C(=O)Nc2ccc(Br)cc2)no1 | -137*
COc1ccc(/C(N)=N/OC(=O)CCc2ccccc2)cc1 | -100*
COC(=O)Cc1csc(Nc2ccccc2Cl)n1 | -86*
CC(C)CCNC(=O)c1cc2c(=O)n3ccccc3nc2s1 | -146*
CCC1CCCCN1CCCNC(=O)CC1Oc2ccccc2NC1=O (stereo unspecified) | -75*
Cc1nc2c(-c3ccc(F)cc3)cnn2c2c1CCC2 | -87*
